The results in this text go back to PubChem BioAssay (NCI).

This is part of a sample that, as a whole, favours compounds with a hit. Of some 83,000 tested, about 20% had one in any assay.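 Cells were grown in 96-well plates and exposed to the test compound at a single concentration for 48 hours; results are reported as percent growth, with values below 10 considered active.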 Values without a mark were called inactive. Activity calls are given as the source filed them.

Holding throughout (assay): NCI-60 one-dose screen, 48 h (100 = growth as untreated, 0 = no growth, -100 = all killed)
The subject of assay [1] is HCT-15 colon. As to conditions: 10 µM unless noted.
The test system of assay [2] is HT29 colon. As to conditions: 10 µM unless noted.
Assay [3] relates to SNB-19 CNS. Particulars: 10 µM unless noted.
The subject of assay [4] is U251 CNS. Particulars: 10 µM unless noted.
In assay [5] the test system is PC-3 prostate. As to conditions: 10 µM unless noted.
Assay [6] deals with SK-MEL-5 melanoma. As to conditions: 10 µM unless noted.
In assay [7] the test system is UACC-62 melanoma. Particulars: 10 µM unless noted.
Assay [8] has as its system LOX IMVI melanoma. Particulars: 10 µM.
For assay [9], the system named is SK-MEL-28 melanoma. As to conditions: 10 µM unless noted.
Assay [10] relates to SK-MEL-2 melanoma. Particulars: 10 µM unless noted.
Assay [11] deals with EKVX NSCLC. As to conditions: 10 µM unless noted.
In assay [12] the test system is SN12C renal. Particulars: 10 µM unless noted.
Assay [13] has as its system UO-31 renal. As to conditions: 10 µM unless noted.
Assay [14] has as its system TK-10 renal. As to conditions: 10 µM unless noted.
For assay [15], the system named is ACHN renal. Particulars: 10 µM unless noted.
Assay [16] relates to CAKI-1 renal. Particulars: 10 µM unless noted.
In assay [17] the test system is CCRF-CEM leukemia. As to conditions: 10 µM unless noted.
The subject of assay [18] is MOLT-4 leukemia. As to conditions: 10 µM unless noted.
The test system of assay [19] is A498 renal. Particulars: 10 µM unless noted.

As to `CC(=O)c1cc(C(=O)c2ccccc2)n2c1ccc1ccccc12`, the growth in [1] was 104%; in assay [2], 109%; in [3], 98%; in [4], 106%; in [5] it was 81%; in [6], 104%. The growth in assay [7] is 86.9%; in [8], 96.7%; in assay [9], 122%; in assay [10] it was 117%; in [11], 98.5%; in [12] it was 90.6%. Besides, the growth in [13] is 55.5%; in [14], 142%; in assay [15], 91.7%; in assay [16], 79.6%; in assay [17], 108%; in assay [18] it was 87.6%.
`CC(/C=C1\SC(=S)N(CCCC(=O)NC(CC(C)C)C(=O)O)C1=O)=C\c1ccccc1` (stereo not drawn): the growth in assay [1] is 98.6%; in [2] it was 119%; in [3], 93.8%; in assay [4], 79.6%; in assay [5] it was 55.9%; in assay [6], 88.1%. The growth was 76% in assay [7]; 53.2% in [8]; 94.8% in assay [9]; 101% in [10]; 90.2% in assay [12]; 64.4% in [13]. Moreover, the growth is 131% in assay [14]; 54.1% in [15]; 79.5% in assay [16]; 145% in assay [19]; 89.7% in assay [17]; 54.9% in assay [18].
`CCCSc1nc(Nc2ccc(S(N)(=O)=O)cc2)c(C#N)c(-c2cc(OC)c(OC)c(OC)c2)n1`: the growth in assay [1] is 15.3%; in [2] it was 16.6%; in [3] it was 43.8%; in assay [4] it was 27.4%; in [5] it was 12.6%; in [6], 6.41% (active). Further, the growth in [7] is 21%; in assay [8], 5.09% (active); in assay [9] it was 35.8%; in assay [10], 43%; in assay [11] it was 36.6%; in assay [12] it was 20.4%. The growth in assay [13] is 2.53% (active); in assay [14], 50.4%; in [15], 11.8%; in [16] it was 25.6%; in assay [17], 8.03% (active); in assay [18], -35.8% (active).
On to `Cc1nc(Nc2ncc(C(=O)Nc3c(C)cccc3Cl)s2)cc(N2CCN(CCCNC(=O)COc3ccc(C4CCC(=O)NC4=O)cc3)CC2)n1` (stereo not drawn), for which the growth in [1] was 68.3%; in [2], -13.6% (active); in assay [3], 47.9%; in assay [4] it was 62.6%; in assay [5], 44.1%; in [6] it was 73.7%. Besides, the growth is 55.4% in assay [7]; -96.6% (active) in [8]; 89.4% in assay [9]; 109% in [10]; 58.6% in assay [11]; 25.2% in assay [12]. For the same compound, the growth was 38.4% in assay [13]; -7.44% (active) in assay [14]; 8.27% (active) in assay [15]; -30.7% (active) in assay [16]; 95.1% in assay [17]; 48.9% in assay [18].
Turning to `Cc1ccccc1[C@H]1C(C(=O)c2ccc(Cl)cc2)C2(N[C@@H]1c1ccccc1)C(=O)Nc1ccc(Cl)cc12` (stereo partly drawn), the growth is -69.1% (active) in [1]; -88.5% (active) in [2]; 17.4% in assay [3]; -82.9% (active) in assay [4]; -26.9% (active) in [5]; 0.559% (active) in [6]. Further, the growth in [7] was -55.5% (active); in assay [8], -100% (active); in assay [9], -23.4% (active); in [10], -64% (active); in assay [12] it was -95.4% (active); in assay [13], 0.337% (active). In addition, the growth in assay [14] was 9% (active); in assay [15], -9.02% (active); in assay [16], 8.92% (active); in assay [19] it was 50%; in [17] it was -14.9% (active); in [18] it was -17.5% (active).
Consider `COc1ccc(/C=C/c2nc3ccccc3c(=O)n2CC(=O)Nc2ccc(Cl)cc2)cc1`, for which the growth in assay [1] is 75.2%; in assay [2], 38.7%; in [3], 77.4%; in assay [4], 10.9%; in assay [5], 48.3%; in [6], 89%. For the same compound, the growth in [7] was 73.3%; in assay [8], 36.5%; in assay [9], 93%; in assay [10] it was 99.9%; in assay [11], 89.3%; in [13], 79.5%. The growth is 116% in assay [14]; 50.7% in [15]; 43.1% in [16]; 118% in [19]; 82.2% in assay [18].
Regarding `COc1ccc(-c2ccc(SCC(=O)Nc3ccc(S(N)(=O)=O)cc3Br)nn2)cc1`, the growth was 84.5% in assay [1]; 95.7% in assay [2]; 23.4% in assay [3]; 73.5% in assay [5]; 94.3% in assay [6]; 83.2% in [7]. Also, the growth in assay [8] was 98.8%; in assay [9] it was 99.2%; in assay [10], 68.9%; in assay [11], 78%; in [12] it was 88.4%; in assay [13], 88.3%. Moreover, the growth in [14] was 116%; in assay [15], 86.7%; in assay [16] it was 63.1%; in assay [19] it was 89.8%; in [17] it was 98.7%; in assay [18], 93.7%.
`Cn1cc(-c2cc(N)n3nc(-c4cn(C)c5ncc(Br)cc45)cc3n2)c2cc(Br)cnc21`: the growth in assay [1] is -76.6% (active); in [2] it was -85% (active); in assay [3] it was 10%; in assay [4], -62.1% (active); in assay [5], 1.06% (active); in assay [6], 34.8%. The growth is -82.3% (active) in [7]; -100% (active) in [8]; -49.9% (active) in [9]; 39.5% in [10]; 85.1% in assay [11]; 45.8% in assay [13]. Further, the growth was -10.2% (active) in [14]; 1.23% (active) in assay [15]; 56.6% in assay [16]; 114% in [19]; 3.66% (active) in [17]; -54.3% (active) in assay [18].
